The source made the active and inactive calls. How the source made its calls: active means hit-call score of the fitted dose curve at least 0.9, where 1 is the maximum; inactive means score below 0.9.

The nature of experiment [1]: ATG_CRE_CIS: Attagene CIS-FACTORIAL HepG2 Assay for human cAMP Responsive Element (CRE) binding protein 3 (AID 2282926). The settings on record: HepG2 CRE cis-reporter, Attagene multiplexed mRNA; actives raise or lower the signal. The method in brief: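 HepG2 cells transiently transfected with a multiplexed reporter library (CRE-driven unit among them) were dosed for 24 h. Reporter mRNA was quantified by RT-PCR, fluorescent labelling, HpaI digestion and capillary electrophoresis, with bidirectional fitting against DMSO baseline.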

Experiment [2] deals with CCAAT/enhancer-binding protein beta (Homo sapiens) (UniProt P17676). The experiment is described as follows: ATG_C_EBP_CIS: Attagene CIS-FACTORIAL HepG2 Assay for human CCAAT/Enhancer Binding Protein (C/EBP) beta (AID 2282927). The conditions noted are these: HepG2 Attagene cis-factorial transcription factor reporter; actives raise or lower the signal. In a few lines: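 HepG2, transient MRTU transfection, 24 h treatment. RT-PCR plus CE fluorescence; DMSO negative control, bidirectional fit.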

The nature of experiment [3]: ATG_CMV_CIS: Attagene CIS-FACTORIAL HepG2 Assay for human CMV (Internal Marker) (AID 2282928).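 Further: endpoint acts as a background internal control marker rather than a target.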 The conditions noted are these: HepG2 CMV promoter reporter, transcription factor profiling; actives raise or lower the signal. In a few lines:
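HepG2 cells transiently transfected with multiple cis-regulated reporter units; 24 h compound exposure. Reporter mRNA quantified by RT-PCR, 6-FAM primer-extension labeling, HpaI digestion and capillary electrophoresis; bidirectional fitting against DMSO baseline.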

A short description of experiment [4]: ATG_DR4_LXR_CIS: Attagene CIS-FACTORIAL HepG2 Assay for human Liver X Receptor (LXR), DR4 submotif (AID 2282929). The settings on record: HepG2 Attagene DR4 cis-reporter, mRNA transcription; actives raise or lower the signal. The method in brief: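 HepG2 cells transiently transfected with cis-promoter-driven multiplexed reporter units (DR4 element) were dosed for 24 h. Reporter mRNA was quantified by RT-PCR, fluorescent primer extension, HpaI digestion and capillary electrophoresis; bidirectional fitting versus DMSO baseline.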

The target in experiment [5] is Aryl hydrocarbon receptor (Homo sapiens) (UniProt P35869). Kind of experiment: ATG_Ahr_CIS: Attagene CIS-FACTORIAL HepG2 Assay for human Aryl Hydrocarbon Receptor (Ahr) (AID 2282930). The settings on record: HepG2 AhR cis-factorial reporter transcription; actives raise or lower the signal. In a few lines: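 Endogenous factor activity is tracked through cis-promoter reporter units transfected into HepG2 cells. Transcript levels at 24 h are read by fluorescent RT-PCR and capillary electrophoresis, with activity in either direction scored relative to DMSO.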

Experiment [6] can be described thus: ATG_AP_1_CIS: Attagene CIS-FACTORIAL HepG2 Assay for human Activator Protein 1 (AP-1) (AID 2282931). The settings on record: HepG2 Attagene cis-factorial AP-1 reporter mRNA; actives raise or lower the signal. The method in brief:
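HepG2 cells transiently transfected with cis-element-driven multiplex reporter units; 24 h compound exposure. Reporter mRNA quantified by RT-PCR, FAM-labelled fragments resolved by capillary electrophoresis; bidirectional fit versus DMSO baseline.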

Experiment [7] can be described thus: ATG_AP_2_CIS: Attagene CIS-FACTORIAL HepG2 Assay for human Activator Protein 2 (AP-2) (AID 2282932). The settings on record: HepG2 AP-2 cis-reporter, Attagene transcription factor profiling; actives raise or lower the signal. The method in brief:
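Multiplexed mRNA reporter assay in HepG2: cis-regulated units report endogenous factor activity after 24 h treatment. Fluorescence from capillary electrophoresis of RT-PCR products gives the signal, with DMSO as baseline.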

Experiment [8] is described as follows: ATG_BRE_CIS: Attagene CIS-FACTORIAL HepG2 Assay for human Bone Morphogenetic Protein (BMP) Response Element (BRE) (AID 2282933). The conditions noted are these: HepG2 BMP response element reporter, Attagene transcription factor profiling; actives raise or lower the signal. In a few lines:
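Endogenous transcription factor activity at a BMP response element was monitored in transfected HepG2 cells 24 h after dosing. Fluorescent RT-PCR products were resolved by capillary electrophoresis, and activity was fitted in both directions versus DMSO.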

For experiment [9], the target named is Retinoic acid receptor alpha (Homo sapiens) (UniProt P10276). Kind of experiment: ATG_DR5_RAR_CIS: Attagene CIS-FACTORIAL HepG2 Assay for human Retinoic Acid Receptor Alpha (RARE), DR5 submotif (AID 2282934).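 On AC50: reporter responds to endogenous RAR alpha beta and gamma in HepG2 not RARA alone.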 The conditions noted are these: HepG2 Attagene cis-factorial RARE DR5 reporter, mRNA; actives raise or lower the signal. The method in brief: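 After 24 h of chemical exposure, transiently transfected HepG2 cells were lysed for total RNA; the DR5-regulated reporter transcript was quantified via RT-PCR and capillary electrophoresis, with activity fitted bidirectionally against DMSO.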

In experiment [10] the target is Transcription factor E2F1 (Homo sapiens) (UniProt Q01094). Kind of experiment: ATG_E2F_CIS: Attagene CIS-FACTORIAL HepG2 Assay for human E2F Transcription Factor 1 (AID 2282935). The conditions noted are these: HepG2 Attagene cis-reporter, E2F reporter RNA transcripts; actives raise or lower the signal. In a few lines:
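Measures reporter transcript levels via RT-PCR with capillary electrophoresis detection in HepG2 cells harboring cis-regulated reporter units; 24 h post-dose; bidirectional curve fitting with DMSO as baseline.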

The nature of experiment [11]: ATG_E_Box_CIS: Attagene CIS-FACTORIAL HepG2 Assay for human Enhancer Box (E-box) (AID 2282936). The settings on record: HepG2 E-box cis-reporter transcription, actives raise or lower the signal. The method in brief: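 First, HepG2 cells receive multiple cis-regulated reporter constructs by transient transfection. Next, chemicals are applied for 24 h. Finally, reporter mRNA is quantified via RT-PCR and capillary electrophoresis, with DMSO as baseline.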

Experiment [12] in a line: ATG_M_61_CIS: Attagene CIS-FACTORIAL HepG2 Assay for M61 Transcription Factor (Internal Marker) (AID 2282937). The conditions noted are these: HepG2 Attagene CIS-FACTORIAL M61 internal marker reporter; actives raise or lower the signal. In a few lines: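 HepG2 cells transiently transfected with cis-element-driven multiple reporter transcription units, dosed for 24 h. Reporter mRNA measured by RT-PCR, 6-FAM primer-extension labelling, HpaI digestion and capillary electrophoresis; bidirectional fit versus DMSO baseline.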

Experiment [13] in a line: ATG_EGR_CIS: Attagene CIS-FACTORIAL HepG2 Assay for human Early Growth Response 1 (EGR1) (AID 2282938). The settings on record: HepG2 Attagene CIS-FACTORIAL EGR reporter mRNA; actives raise or lower the signal. The method in brief: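 HepG2 cells transiently transfected with cis-promoter-driven multiplexed reporter transcription units; reporter mRNA measured 24 h after compound dosing by RT-PCR, 6-FAM primer extension, HpaI digestion and capillary electrophoresis. Bidirectional fit versus DMSO baseline.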

The nature of experiment [14]: ATG_M_19_CIS: Attagene CIS-FACTORIAL HepG2 Assay for M19 Transcription Factor (Internal Marker) (AID 2282939). The conditions noted are these: HepG2 Attagene CIS-FACTORIAL M19 internal marker reporter; actives raise or lower the signal. In a few lines:
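Background-control endpoint from a multiplexed HepG2 reporter panel. Cells carrying cis-regulated reporter constructs are treated 24 h, then reporter transcripts are amplified, fluorescently labelled and sized by capillary electrophoresis. DMSO defines baseline.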

The nature of experiment [15]: ATG_ERE_CIS: Attagene CIS-FACTORIAL HepG2 Assay for Estrogen Response Element (ERE) (AID 2282940). The settings on record: HepG2 ERE cis-reporter, Attagene RNA transcript; actives raise or lower the signal. The method in brief: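 Cells used were human hepatoma HepG2, transfected with multiple reporter transcription units under cis-regulatory promoters. Reporter mRNA, read 24 h post-dosing via fluorescent RT-PCR products on capillary electrophoresis, was fitted bidirectionally relative to DMSO.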

Experiment [16] in a line: ATG_Ets_CIS: Attagene CIS-FACTORIAL HepG2 Assay for human Erythroblast Transformation Specific (ETS) (AID 2282941). The conditions noted are these: HepG2 ETS cis-reporter transcription, actives raise or lower the signal. In a few lines:
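HepG2 cells transiently transfected with cis-promoter reporter transcription units were dosed for 24 h; reporter mRNA was measured by RT-PCR, 6-FAM primer extension, HpaI digestion and capillary electrophoresis, with bidirectional fitting against DMSO baseline.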

For experiment [17], the target named is Hepatocyte nuclear factor 3-beta (Homo sapiens) (UniProt Q9Y261). Kind of experiment: ATG_FoxA2_CIS: Attagene CIS-FACTORIAL HepG2 Assay for human Forkhead box A2 (FOXA2) (AID 2282942). The conditions noted are these: HepG2 cis-reporter transcription factor activity, 24 h; actives raise or lower the signal. In a few lines:
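HepG2 cells transiently transfected with multiple cis-regulated reporter transcription units, dosed for 24 h. Reporter mRNA measured by RT-PCR, 6-FAM labelling, HpaI digestion and capillary electrophoresis; bidirectional fitting against DMSO baseline.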

A short description of experiment [18]: ATG_FoxO_CIS: Attagene CIS-FACTORIAL HepG2 Assay for human Forkhead box O (FoxO) (AID 2282943). The settings on record: HepG2 Attagene cis-reporter, FoxO element, mRNA; actives raise or lower the signal. The method in brief:
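Transfected HepG2 reporter cells exposed to test chemical for 24 h; reporter RNA measured by reverse transcription, PCR and fluorescent capillary electrophoresis; curves fitted for increases and decreases against DMSO.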

A short description of experiment [19]: ATG_GATA_CIS: Attagene CIS-FACTORIAL HepG2 Assay for human GATA Binding Protein (AID 2282944). The conditions noted are these: HepG2 GATA cis-element reporter, Attagene multiplex mRNA; actives raise or lower the signal. The method in brief: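 Endogenous transcription factor activity was captured through cis-promoter-driven reporters in transfected HepG2 cells. After 24 h exposure, reporter transcripts were quantified by RT-PCR with fluorescent capillary electrophoresis, and responses fitted both directions against DMSO.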

A short description of experiment [20]: ATG_GLI_CIS: Attagene CIS-FACTORIAL HepG2 Assay for human Zinc Finger Protein GLI1 (AID 2282945). The settings on record: HepG2, Attagene cis-factorial reporter mRNA, GLI element; actives raise or lower the signal. The method in brief:
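Transiently transfected HepG2 cells report endogenous transcription factor activity via cis-element-driven reporter units. After 24 h compound exposure, reporter mRNA was measured by RT-PCR with capillary electrophoresis; bidirectional fitting against DMSO baseline.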

Aryl hydrocarbon receptor (Homo sapiens), sequence (P35869 whole entry, looked up): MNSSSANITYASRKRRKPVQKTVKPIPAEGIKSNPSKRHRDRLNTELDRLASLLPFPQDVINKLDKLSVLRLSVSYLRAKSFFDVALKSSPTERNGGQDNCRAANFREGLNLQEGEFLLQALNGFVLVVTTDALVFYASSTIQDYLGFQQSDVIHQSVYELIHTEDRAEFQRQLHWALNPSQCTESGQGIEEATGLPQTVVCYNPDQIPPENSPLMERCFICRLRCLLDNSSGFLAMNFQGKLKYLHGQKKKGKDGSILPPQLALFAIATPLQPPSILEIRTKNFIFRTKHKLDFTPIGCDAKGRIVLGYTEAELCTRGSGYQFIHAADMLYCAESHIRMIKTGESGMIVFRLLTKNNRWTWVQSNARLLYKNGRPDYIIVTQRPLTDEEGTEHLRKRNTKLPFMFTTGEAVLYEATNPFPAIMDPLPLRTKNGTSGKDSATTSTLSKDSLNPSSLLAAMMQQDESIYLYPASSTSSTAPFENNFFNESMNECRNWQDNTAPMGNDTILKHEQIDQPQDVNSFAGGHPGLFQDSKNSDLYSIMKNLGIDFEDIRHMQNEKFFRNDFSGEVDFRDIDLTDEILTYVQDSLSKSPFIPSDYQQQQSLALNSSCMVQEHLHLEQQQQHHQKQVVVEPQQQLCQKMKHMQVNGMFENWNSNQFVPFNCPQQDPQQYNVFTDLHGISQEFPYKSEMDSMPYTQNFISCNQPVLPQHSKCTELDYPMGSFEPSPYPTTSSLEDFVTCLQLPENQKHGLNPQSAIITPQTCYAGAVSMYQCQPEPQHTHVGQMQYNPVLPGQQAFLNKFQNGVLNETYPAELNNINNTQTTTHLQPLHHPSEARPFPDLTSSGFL
Transcription factor E2F1 (Homo sapiens), sequence (Q01094 whole entry, looked up): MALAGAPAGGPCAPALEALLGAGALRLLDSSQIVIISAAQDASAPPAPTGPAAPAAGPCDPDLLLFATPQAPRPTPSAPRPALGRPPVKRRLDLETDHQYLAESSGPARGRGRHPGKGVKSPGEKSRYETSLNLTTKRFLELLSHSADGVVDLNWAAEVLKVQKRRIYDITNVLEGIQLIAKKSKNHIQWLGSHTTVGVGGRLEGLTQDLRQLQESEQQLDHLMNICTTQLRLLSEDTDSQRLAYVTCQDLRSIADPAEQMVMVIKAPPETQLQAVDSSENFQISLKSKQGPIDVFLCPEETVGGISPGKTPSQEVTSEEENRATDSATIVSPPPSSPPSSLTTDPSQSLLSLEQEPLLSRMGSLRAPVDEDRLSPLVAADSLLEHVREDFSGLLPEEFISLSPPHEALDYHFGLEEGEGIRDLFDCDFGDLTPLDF
CCAAT/enhancer-binding protein beta (Homo sapiens), sequence (P17676 whole entry, looked up): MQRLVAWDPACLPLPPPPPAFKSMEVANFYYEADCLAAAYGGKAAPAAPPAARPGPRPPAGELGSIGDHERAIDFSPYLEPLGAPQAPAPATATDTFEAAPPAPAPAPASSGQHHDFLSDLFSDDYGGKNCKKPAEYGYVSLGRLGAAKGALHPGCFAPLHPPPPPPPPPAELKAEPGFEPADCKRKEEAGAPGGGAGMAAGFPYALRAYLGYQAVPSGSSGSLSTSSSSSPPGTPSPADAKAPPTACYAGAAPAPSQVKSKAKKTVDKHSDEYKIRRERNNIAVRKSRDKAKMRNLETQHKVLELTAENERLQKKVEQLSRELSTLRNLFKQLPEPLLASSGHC
Hepatocyte nuclear factor 3-beta (Homo sapiens), sequence (Q9Y261 whole entry, looked up): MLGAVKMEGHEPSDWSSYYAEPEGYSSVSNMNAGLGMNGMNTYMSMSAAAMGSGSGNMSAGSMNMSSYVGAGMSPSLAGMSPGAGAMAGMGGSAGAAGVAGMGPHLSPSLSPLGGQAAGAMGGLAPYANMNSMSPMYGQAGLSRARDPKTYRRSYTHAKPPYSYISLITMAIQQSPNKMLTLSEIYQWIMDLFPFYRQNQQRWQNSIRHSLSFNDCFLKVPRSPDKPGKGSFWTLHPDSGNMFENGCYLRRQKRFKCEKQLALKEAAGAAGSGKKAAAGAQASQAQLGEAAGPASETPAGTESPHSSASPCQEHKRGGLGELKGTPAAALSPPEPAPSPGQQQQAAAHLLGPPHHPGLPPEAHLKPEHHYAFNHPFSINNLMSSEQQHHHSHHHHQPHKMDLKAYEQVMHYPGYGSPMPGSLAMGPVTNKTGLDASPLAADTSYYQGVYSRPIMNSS
Retinoic acid receptor alpha (Homo sapiens), sequence (P10276 whole entry, looked up): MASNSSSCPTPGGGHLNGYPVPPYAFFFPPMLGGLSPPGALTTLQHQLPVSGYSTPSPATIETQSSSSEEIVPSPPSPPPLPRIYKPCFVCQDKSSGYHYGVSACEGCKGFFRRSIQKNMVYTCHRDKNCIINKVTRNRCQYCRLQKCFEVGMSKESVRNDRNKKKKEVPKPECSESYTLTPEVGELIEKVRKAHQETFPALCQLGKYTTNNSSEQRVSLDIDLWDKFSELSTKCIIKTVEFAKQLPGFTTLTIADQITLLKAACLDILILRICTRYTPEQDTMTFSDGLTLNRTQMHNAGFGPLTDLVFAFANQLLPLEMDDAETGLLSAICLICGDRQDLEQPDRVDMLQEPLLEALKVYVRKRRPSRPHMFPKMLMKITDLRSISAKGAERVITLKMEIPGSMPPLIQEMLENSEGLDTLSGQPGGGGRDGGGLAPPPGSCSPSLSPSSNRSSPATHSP

For orientation: AC50 means the concentration at which the activity in the assay is half-maximal. As to `CC(C)C(=O)C(C)C`, the AC50 in experiment [1] was 36.9 µM (active); in experiment [6], 66.5 µM (active); in [13] it was 59.4 µM (active); in [18], 65.6 µM (active). For the same compound, the outcome in experiment [2], in experiment [3], in [4], in experiment [5], in experiment [7] and in experiment [8] was inactive. In addition, the outcome in experiment [9], in experiment [10], in experiment [11], in experiment [12], in experiment [14] and in [15] was inactive. Besides, the result in [16], in experiment [17], in experiment [19] and in experiment [20] was inactive.

Consider `C=C1[C@H]2CC[C@@H]3[C@H]2C(C)(C)CCC[C@]13C`, for which the compound was classed as inactive in [1], in experiment [2], in experiment [4], in [5], in [6] and in [7]. Besides, the compound was called inactive in [8], in experiment [9], in experiment [10], in [11], in [12] and in experiment [13]. Moreover, the compound was called inactive in [14], in experiment [15], in [16], in experiment [17], in experiment [18] and in experiment [19]. Moreover, the compound was called inactive in experiment [20]. Besides, the AC50 in [3] was 100 µM (active).

Regarding `CCCCCCCCCCOC(C)=O`, the call in experiment [1], in experiment [2], in [3], in [4], in [5] and in experiment [6] was inactive. In addition, the outcome in experiment [7], in experiment [8], in [9], in [10], in experiment [11] and in experiment [12] was inactive. Also, the result in experiment [13], in experiment [14], in [16], in experiment [17], in experiment [18] and in [19] was inactive. For the same compound, in experiment [20], the result was inactive. Also, in experiment [15], the AC50 was 8.88 µM (active).

As to `CCC(Cc1ccccc1)(C(=O)c1ccc(N2CCOCC2)cc1)N(C)C` (centres undefined), the compound was classed as inactive in experiment [1], in experiment [2], in experiment [3], in experiment [4], in experiment [5] and in experiment [7]. Moreover, the result in [8], in experiment [10], in [12], in experiment [14], in experiment [16] and in experiment [18] was inactive. For the same compound, the compound was called inactive in experiment [19] and in experiment [20]. Further, the AC50 in [6] was 72.1 µM (active); in experiment [9], 73.1 µM (active); in experiment [11] it was 17 µM (active); in experiment [13], 31.6 µM (active); in experiment [15], 5.54 µM (active).

Source of the values: PubChem BioAssay (EPA / NIEHS).
